From the supplement of paper PMC10849652 come the findings set out here.

About 7,900 targets were measured; listed, in parts, are those with a hit and a random draw of the rest. About 0.6% of all pairs of compound and target were hits.

Chain of UniProt P48449 (P48449 whole entry, looked up): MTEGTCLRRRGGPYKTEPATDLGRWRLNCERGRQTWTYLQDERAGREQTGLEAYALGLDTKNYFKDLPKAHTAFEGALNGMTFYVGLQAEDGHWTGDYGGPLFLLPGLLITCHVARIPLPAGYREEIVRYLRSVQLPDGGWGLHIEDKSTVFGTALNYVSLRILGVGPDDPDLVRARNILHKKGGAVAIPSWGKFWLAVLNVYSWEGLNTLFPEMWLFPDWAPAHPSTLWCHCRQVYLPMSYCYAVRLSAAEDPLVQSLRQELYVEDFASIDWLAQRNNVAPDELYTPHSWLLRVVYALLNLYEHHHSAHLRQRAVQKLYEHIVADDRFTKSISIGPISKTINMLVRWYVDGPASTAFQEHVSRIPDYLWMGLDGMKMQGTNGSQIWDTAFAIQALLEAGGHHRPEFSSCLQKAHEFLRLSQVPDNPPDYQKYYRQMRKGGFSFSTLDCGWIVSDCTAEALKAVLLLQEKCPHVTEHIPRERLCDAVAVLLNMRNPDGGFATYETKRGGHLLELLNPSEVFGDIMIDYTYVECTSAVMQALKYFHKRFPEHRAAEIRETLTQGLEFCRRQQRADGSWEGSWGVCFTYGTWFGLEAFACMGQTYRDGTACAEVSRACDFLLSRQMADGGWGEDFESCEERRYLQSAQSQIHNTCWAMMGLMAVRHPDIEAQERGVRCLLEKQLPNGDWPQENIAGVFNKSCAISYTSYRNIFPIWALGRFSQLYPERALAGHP
Chain of UniProt Q6N075 (Q6N075 whole entry, looked up): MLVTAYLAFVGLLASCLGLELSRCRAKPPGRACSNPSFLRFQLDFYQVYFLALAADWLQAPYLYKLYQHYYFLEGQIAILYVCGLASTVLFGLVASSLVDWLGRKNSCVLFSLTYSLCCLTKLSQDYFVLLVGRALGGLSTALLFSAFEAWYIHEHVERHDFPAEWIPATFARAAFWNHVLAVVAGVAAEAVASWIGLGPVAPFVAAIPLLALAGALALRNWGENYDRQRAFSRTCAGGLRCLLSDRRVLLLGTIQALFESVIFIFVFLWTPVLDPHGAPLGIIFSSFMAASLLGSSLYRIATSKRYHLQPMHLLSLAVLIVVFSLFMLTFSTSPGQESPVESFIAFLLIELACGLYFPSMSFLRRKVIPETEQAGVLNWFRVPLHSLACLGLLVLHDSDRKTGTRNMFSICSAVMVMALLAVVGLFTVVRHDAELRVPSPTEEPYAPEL
Chain of UniProt Q8TBB5 (Q8TBB5 whole entry, looked up): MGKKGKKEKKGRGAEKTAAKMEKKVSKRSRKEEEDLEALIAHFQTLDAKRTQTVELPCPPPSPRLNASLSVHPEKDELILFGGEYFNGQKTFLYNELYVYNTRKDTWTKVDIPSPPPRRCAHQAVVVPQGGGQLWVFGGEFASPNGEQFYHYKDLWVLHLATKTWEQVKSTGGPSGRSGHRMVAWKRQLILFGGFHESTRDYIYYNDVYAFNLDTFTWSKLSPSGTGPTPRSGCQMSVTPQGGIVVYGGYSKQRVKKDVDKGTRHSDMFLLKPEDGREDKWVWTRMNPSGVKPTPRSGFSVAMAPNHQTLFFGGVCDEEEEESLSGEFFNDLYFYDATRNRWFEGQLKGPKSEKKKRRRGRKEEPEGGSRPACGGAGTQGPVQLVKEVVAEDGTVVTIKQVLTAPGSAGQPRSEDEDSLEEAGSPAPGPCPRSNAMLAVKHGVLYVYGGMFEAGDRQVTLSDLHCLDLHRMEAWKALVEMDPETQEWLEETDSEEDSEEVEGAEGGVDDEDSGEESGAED
Chain of UniProt Q8IW41 (Q8IW41 whole entry, looked up): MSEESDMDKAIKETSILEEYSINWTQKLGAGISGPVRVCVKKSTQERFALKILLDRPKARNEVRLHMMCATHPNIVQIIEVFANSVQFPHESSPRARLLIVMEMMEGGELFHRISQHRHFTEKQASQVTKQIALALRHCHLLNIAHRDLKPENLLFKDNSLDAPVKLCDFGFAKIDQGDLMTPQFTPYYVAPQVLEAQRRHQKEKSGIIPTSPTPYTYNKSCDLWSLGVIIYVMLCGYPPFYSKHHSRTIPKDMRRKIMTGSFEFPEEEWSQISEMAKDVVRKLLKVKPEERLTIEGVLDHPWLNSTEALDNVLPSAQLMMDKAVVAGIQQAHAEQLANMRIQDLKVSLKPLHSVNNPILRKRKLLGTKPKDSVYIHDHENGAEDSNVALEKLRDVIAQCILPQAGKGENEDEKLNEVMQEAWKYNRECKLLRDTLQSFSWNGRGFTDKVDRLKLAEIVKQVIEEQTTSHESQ
Chain of UniProt Q14624 (Q14624 whole entry, looked up): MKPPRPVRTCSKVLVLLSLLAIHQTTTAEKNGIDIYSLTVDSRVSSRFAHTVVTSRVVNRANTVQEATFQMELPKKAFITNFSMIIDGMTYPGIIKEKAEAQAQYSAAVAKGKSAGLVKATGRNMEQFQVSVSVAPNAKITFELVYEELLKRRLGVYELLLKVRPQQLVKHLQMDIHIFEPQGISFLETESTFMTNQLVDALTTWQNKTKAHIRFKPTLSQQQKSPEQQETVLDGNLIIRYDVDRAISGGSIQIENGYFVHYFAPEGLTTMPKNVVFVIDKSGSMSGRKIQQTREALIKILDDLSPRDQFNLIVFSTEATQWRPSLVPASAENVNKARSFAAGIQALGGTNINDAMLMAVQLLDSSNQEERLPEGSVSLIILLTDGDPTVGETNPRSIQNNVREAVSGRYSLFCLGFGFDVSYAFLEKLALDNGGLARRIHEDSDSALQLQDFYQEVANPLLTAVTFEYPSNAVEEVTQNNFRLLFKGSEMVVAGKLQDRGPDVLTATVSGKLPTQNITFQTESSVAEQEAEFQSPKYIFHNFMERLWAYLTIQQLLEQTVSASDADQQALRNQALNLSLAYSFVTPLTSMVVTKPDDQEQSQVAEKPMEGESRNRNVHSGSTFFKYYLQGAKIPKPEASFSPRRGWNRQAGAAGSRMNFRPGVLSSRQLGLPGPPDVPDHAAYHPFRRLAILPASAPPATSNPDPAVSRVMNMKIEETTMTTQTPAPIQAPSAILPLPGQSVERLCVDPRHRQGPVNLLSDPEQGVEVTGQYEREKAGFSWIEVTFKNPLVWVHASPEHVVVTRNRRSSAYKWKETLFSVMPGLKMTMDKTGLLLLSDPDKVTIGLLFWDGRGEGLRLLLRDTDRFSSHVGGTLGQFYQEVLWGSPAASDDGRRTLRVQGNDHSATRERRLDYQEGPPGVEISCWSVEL
Chain of UniProt Q9Y2E5 (Q9Y2E5 whole entry, looked up): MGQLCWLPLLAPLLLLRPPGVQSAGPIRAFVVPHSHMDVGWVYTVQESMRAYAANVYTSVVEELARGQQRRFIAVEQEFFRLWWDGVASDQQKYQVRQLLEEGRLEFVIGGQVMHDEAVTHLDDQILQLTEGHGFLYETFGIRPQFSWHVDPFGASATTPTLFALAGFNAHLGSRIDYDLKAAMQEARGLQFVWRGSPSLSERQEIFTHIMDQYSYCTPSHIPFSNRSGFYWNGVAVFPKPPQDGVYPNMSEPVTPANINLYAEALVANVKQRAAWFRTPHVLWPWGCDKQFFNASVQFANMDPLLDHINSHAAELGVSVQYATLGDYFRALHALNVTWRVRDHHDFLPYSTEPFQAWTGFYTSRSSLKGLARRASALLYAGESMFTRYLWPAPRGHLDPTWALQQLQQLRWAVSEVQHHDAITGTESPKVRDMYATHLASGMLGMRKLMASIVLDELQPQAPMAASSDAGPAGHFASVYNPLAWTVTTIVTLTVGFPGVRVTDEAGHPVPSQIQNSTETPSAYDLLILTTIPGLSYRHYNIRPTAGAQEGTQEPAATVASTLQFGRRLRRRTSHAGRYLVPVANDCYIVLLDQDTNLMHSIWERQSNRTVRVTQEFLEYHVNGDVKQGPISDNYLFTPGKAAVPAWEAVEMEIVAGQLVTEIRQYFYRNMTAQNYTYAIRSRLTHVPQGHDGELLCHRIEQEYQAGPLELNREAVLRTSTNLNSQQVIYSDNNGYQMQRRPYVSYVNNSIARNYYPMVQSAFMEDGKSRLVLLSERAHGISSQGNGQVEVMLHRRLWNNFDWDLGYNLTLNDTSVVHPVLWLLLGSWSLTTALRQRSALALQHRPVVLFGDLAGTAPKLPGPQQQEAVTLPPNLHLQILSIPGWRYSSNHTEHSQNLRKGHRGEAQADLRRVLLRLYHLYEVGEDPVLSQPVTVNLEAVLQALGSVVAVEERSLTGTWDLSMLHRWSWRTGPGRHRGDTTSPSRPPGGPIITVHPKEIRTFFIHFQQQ
Chain of UniProt Q96GA3 (Q96GA3 whole entry, looked up): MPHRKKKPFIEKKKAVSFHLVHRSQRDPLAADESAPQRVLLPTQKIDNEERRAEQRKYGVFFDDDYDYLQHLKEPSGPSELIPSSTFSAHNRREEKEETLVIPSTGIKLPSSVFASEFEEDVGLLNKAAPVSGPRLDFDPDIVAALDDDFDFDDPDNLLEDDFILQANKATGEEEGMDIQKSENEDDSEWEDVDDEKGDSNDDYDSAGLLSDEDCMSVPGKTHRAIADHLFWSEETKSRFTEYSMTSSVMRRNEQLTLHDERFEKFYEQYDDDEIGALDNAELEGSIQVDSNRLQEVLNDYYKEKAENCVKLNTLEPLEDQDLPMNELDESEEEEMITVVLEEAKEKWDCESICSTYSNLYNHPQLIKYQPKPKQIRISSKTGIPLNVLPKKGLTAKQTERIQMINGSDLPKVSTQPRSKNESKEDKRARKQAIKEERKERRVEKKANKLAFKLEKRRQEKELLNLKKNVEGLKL
Chain of UniProt O43766 (O43766 whole entry, looked up): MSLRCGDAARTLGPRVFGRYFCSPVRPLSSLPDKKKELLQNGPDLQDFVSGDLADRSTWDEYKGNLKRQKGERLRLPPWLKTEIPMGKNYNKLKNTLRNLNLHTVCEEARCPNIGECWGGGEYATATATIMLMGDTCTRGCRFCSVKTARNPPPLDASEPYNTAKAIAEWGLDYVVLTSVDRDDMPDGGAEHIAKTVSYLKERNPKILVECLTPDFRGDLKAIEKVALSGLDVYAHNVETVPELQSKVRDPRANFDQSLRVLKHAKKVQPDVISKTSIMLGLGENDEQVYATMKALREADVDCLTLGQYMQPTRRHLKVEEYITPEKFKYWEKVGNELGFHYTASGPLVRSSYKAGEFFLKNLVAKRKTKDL

Compound in the first experiment: CC(=O)c1cnc2ccc(-c3cc(Cl)c(O)c(Cl)c3)nc2c1N[C@H]1CC[C@H](CN(C)C)CC1
Put plainly: log2 fold change, soluble protein after heating vs DMSO (PISA); higher = thermal stabilisation; K562 cells, 10 uM, 30 min; active = over 0.2 and 3.5 SD of the protein, either way, in both replicates (recomputed). Put shortly: (§1)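 K562 cells at 2×10^6 cells/mL were given 10 μM compound for 30 min. Aliquots then went through 3 min of heating across 48°C-58°C, were pooled, and were extracted in PBS with 0.5% NP-40 at 4°C, and the supernatant after 21,000xg for 90 min was quantified by TMTpro 16plex LC-MS/MS with channel sums equalised. Thermal stability relative to control samples, from duplicates, is given as log2 fold change.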
In the case of KLHDC4 (UniProt Q8TBB5), the log2 fold change is -0.008 (inactive).

On to LSS (UniProt P48449), for which the log2 fold change was -0.084 (inactive).

As for MAN2B2 (UniProt Q9Y2E5), the log2 fold change was -0.171 (inactive).

As for KHDC4 (UniProt Q7Z7F0), the log2 fold change was 0.003 (inactive).

For the target MCCC2 (UniProt Q9HCC0), the log2 fold change is 0.047 (inactive).

As to MAPKAPK5 (UniProt Q8IW41), the log2 fold change was 0.052 (inactive).

As for JMJD6 isoform 3 (UniProt Q6NYC1), the log2 fold change was -0.049 (inactive).

Consider LARP4B (UniProt Q92615), for which the log2 fold change is -0.048 (inactive).

Turning to LEO1 (UniProt Q8WVC0), the log2 fold change was -0.027 (inactive).

For the target KDM1A isoform 2 (UniProt O60341), the log2 fold change was -0.123 (inactive).

Turning to MFSD5 isoform 2 (UniProt Q6N075), the log2 fold change was -0.007 (inactive).

For the target ITIH4 (UniProt Q14624), the log2 fold change was 0.041 (inactive).

For the target LARP4 isoform 4 (UniProt Q71RC2), the log2 fold change is -0.128 (inactive).

As for LTV1 (UniProt Q96GA3), the log2 fold change is 0.224 (inactive).

For LIAS (UniProt O43766), the log2 fold change is 0.101 (inactive).

Compound in another experiment: CC(C)(C)Cn1c(N)nc2ccc(-c3[nH]c(C(C)(C)C)nc3-c3ccc(F)cc3)nc21 [ralimetinib]
The experiment is described as above. In short, it runs like this: as §1
Turning to KPNA6 (UniProt O60684), the log2 fold change was 0.077 (inactive).

For KDM3B (UniProt Q7LBC6), the log2 fold change is -0.018 (inactive).

On to LMBRD2 (UniProt Q68DH5), for which the log2 fold change is -0.016 (inactive).

Turning to ME2 (UniProt P23368), the log2 fold change is -0.003 (inactive).

Regarding ILKAP (UniProt Q9H0C8), the log2 fold change was -0.024 (inactive).

For the target MFN2 (UniProt O95140), the log2 fold change is -0.014 (inactive).

On to INPP5B (UniProt P32019), for which the log2 fold change was 0.062 (inactive).

LARP1 (UniProt Q6PKG0): the log2 fold change is 0.031 (inactive).

As for MIER1 isoform 12 (UniProt Q8N108), the log2 fold change is 0.033 (inactive).

Turning to L2HGDH (UniProt Q9H9P8), the log2 fold change was 0.003 (inactive).

KRAS isoform 2 (UniProt P01116): the log2 fold change is 0.02 (inactive).

With LTO1 (UniProt Q8WV07), the log2 fold change was 0.028 (inactive).

On to MFN1 (UniProt Q8IWA4), for which the log2 fold change was -0.027 (inactive).

Turning to IKZF1 (UniProt Q13422), the log2 fold change is -0.036 (inactive).

Regarding MAP3K7 (UniProt O43318), the log2 fold change is 0.035 (inactive).

Turning to KIF3A (UniProt Q9Y496), the log2 fold change was 0.085 (inactive).

Turning to IMMT isoform 4 (UniProt Q16891), the log2 fold change was -0.044 (inactive).

In the case of LDLR (UniProt P01130), the log2 fold change was -0.025 (inactive).

For the target LMNA (UniProt P02545), the log2 fold change was -0.058 (inactive).

As for MAGI1 (UniProt Q96QZ7), the log2 fold change is 0.014 (inactive).

With MAP3K4 isoform 2 (UniProt Q9Y6R4), the log2 fold change is 0.007 (inactive).

For the target IWS1 (UniProt Q96ST2), the log2 fold change is -0.04 (inactive).

For INTS5 (UniProt Q6P9B9), the log2 fold change is 0.019 (inactive).

On to KLHDC4 (UniProt Q8TBB5), for which the log2 fold change is 0.062 (inactive).

On to LSS (UniProt P48449), for which the log2 fold change is 0.147 (inactive).

For the target MAN2B2 (UniProt Q9Y2E5), the log2 fold change was 0.029 (inactive).

For the target KHDC4 (UniProt Q7Z7F0), the log2 fold change was 0.012 (inactive).

For MCCC2 (UniProt Q9HCC0), the log2 fold change is -0.015 (inactive).

On to MAPKAPK5 (UniProt Q8IW41), for which the log2 fold change is 0.029 (inactive).

Turning to JMJD6 isoform 3 (UniProt Q6NYC1), the log2 fold change is -0.065 (inactive).

Regarding LARP4B (UniProt Q92615), the log2 fold change is 0.135 (inactive).

For LEO1 (UniProt Q8WVC0), the log2 fold change is -0.031 (inactive).

KDM1A isoform 2 (UniProt O60341): the log2 fold change is 0.175 (inactive).

Consider MFSD5 isoform 2 (UniProt Q6N075), for which the log2 fold change was 0.019 (inactive).

Turning to ITIH4 (UniProt Q14624), the log2 fold change is -0.044 (inactive).

Consider LARP4 isoform 4 (UniProt Q71RC2), for which the log2 fold change is 0.068 (inactive).

In the case of LTV1 (UniProt Q96GA3), the log2 fold change was 0.134 (inactive).

For LIAS (UniProt O43766), the log2 fold change was -0.212 (inactive).

Compound in the next experiment: CC(C)(O)CC(=O)NCCn1ccc2ncnc(Nc3ccc(Oc4cccc(C(F)(F)F)c4)c(Cl)c3)c21
The description is as above. In short, it runs like this: as §1
Turning to KPNA6 (UniProt O60684), the log2 fold change is -0.047 (inactive).

On to KDM3B (UniProt Q7LBC6), for which the log2 fold change was -0.089 (inactive).

For LMBRD2 (UniProt Q68DH5), the log2 fold change is -0.021 (inactive).

Regarding ME2 (UniProt P23368), the log2 fold change is 0.036 (inactive).

Turning to ILKAP (UniProt Q9H0C8), the log2 fold change is -0.133 (inactive).

As to MFN2 (UniProt O95140), the log2 fold change is 0.009 (inactive).

In the case of INPP5B (UniProt P32019), the log2 fold change was -0.053 (inactive).

For LARP1 (UniProt Q6PKG0), the log2 fold change was 0 (inactive).

For MIER1 isoform 12 (UniProt Q8N108), the log2 fold change was -0.021 (inactive).

As for L2HGDH (UniProt Q9H9P8), the log2 fold change is -0.092 (inactive).

Consider KRAS isoform 2 (UniProt P01116), for which the log2 fold change is 0.101 (inactive).

Take LTO1 (UniProt Q8WV07): the log2 fold change is 0.011 (inactive).

Regarding MFN1 (UniProt Q8IWA4), the log2 fold change is -0.043 (inactive).

Consider IKZF1 (UniProt Q13422), for which the log2 fold change was -0.015 (inactive).

Take MAP3K7 (UniProt O43318): the log2 fold change is -0.207 (inactive).

As to KIF3A (UniProt Q9Y496), the log2 fold change was -0.151 (inactive).

Regarding IMMT isoform 4 (UniProt Q16891), the log2 fold change is -0.035 (inactive).

As for LDLR (UniProt P01130), the log2 fold change was 0.072 (inactive).

As for LMNA (UniProt P02545), the log2 fold change was 0.115 (inactive).

MAGI1 (UniProt Q96QZ7): the log2 fold change was 0.032 (inactive).

For the target MAP3K4 isoform 2 (UniProt Q9Y6R4), the log2 fold change was -0.014 (inactive).

Take IWS1 (UniProt Q96ST2): the log2 fold change was -0.09 (inactive).

Regarding INTS5 (UniProt Q6P9B9), the log2 fold change is -0.232 (inactive).

For KLHDC4 (UniProt Q8TBB5), the log2 fold change was 0.002 (inactive).

As to LSS (UniProt P48449), the log2 fold change is 0.099 (inactive).

Take MAN2B2 (UniProt Q9Y2E5): the log2 fold change is -0.033 (inactive).

In the case of KHDC4 (UniProt Q7Z7F0), the log2 fold change is -0.201 (inactive).

For the target MCCC2 (UniProt Q9HCC0), the log2 fold change is 0.027 (inactive).

MAPKAPK5 (UniProt Q8IW41): the log2 fold change was -0.139 (inactive).

On to JMJD6 isoform 3 (UniProt Q6NYC1), for which the log2 fold change was 0.019 (inactive).

As for LARP4B (UniProt Q92615), the log2 fold change is 0.018 (inactive).

For the target LEO1 (UniProt Q8WVC0), the log2 fold change was -0.044 (inactive).

For the target KDM1A isoform 2 (UniProt O60341), the log2 fold change is -0.111 (inactive).

Consider MFSD5 isoform 2 (UniProt Q6N075), for which the log2 fold change is -0.017 (inactive).

For the target ITIH4 (UniProt Q14624), the log2 fold change was 0.17 (inactive).

On to LARP4 isoform 4 (UniProt Q71RC2), for which the log2 fold change is 0.046 (inactive).

Regarding LTV1 (UniProt Q96GA3), the log2 fold change is 0.001 (inactive).

For the target LIAS (UniProt O43766), the log2 fold change is -0.003 (inactive).
